# From the supplement of paper PMC8047044
# Several values for one entry are separate records, joined by “and”; a condition that tells them apart may be missing. Equal values may be shown once. Where a name gives a salt, the structure may show the parent alone.
# Tested on: Neuro-2a
# Assay: neurite formation score, plate-normalized to DMSO control mean 5.04 (score (0-8 scale)); higher = more or longer neurites
# Details: 0.1 µM
# Procedure: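 Neuro-2a mouse neuroblastoma cells in PLL-coated 96-well plates were pre-treated for 1 h in DMEM(+) with each kinase inhibitor at 0.1 µM, then switched to serum-free DMEM(-) with inhibitor to induce neurite outgrowth and fixed about 2-3 h later. Three blinded observers scored neurite formation from 0 (no neurites) to 8 (long neurites on almost all cells).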
row,SMILES,neurite formation score
1,CN1CCN(Cc2ccc(-c3cnc4[nH]cc(-c5ccc6[nH]ccc6c5)c4c3)cc2)CC1,4.42
2,Brc1c(Br)c(Br)c2n[nH]nc2c1Br,5.09
3,COc1c(C)c(C(=O)c2ccc(N)c(C(=O)O)c2)n2ccccc12,5.25
4,CCOc1cc(N2CCC(O)CC2)ccc1Nc1ncc2c(n1)N(C)c1ccccc1C(=O)N2C,4.92
5,Cc1cc(C)nc(NS(=O)(=O)c2ccc(NC(=S)NC(=O)COc3ccc(Br)cc3Cl)cc2)n1,3.88
6,CNC(=O)c1cc(Oc2ccc(NC(=O)Nc3ccc(Cl)c(C(F)(F)F)c3)c(F)c2)ccn1 [Regorafenib],4.88
7,COc1cc(OC)c(/C=C/S(=O)(=O)Cc2ccc(OC)c(NCC(=O)O)c2)c(OC)c1,3.04
8,O=C(Nc1ccc(CN2CCOCC2)cc1)c1ccc(-c2cccc(Cl)c2)o1,5.54
9,CNC(=O)c1ccc(-c2cnc3ncc(Cc4ccc5ncccc5c4)n3n2)cc1F,4.09
10,CNC(=O)c1cc(COc2nnc(Nc3ccc(Cl)cc3)c3ccoc23)ccn1 [Telatinib (BAY 57-9352)],4.92
11,Cc1c(NC(=O)c2ccc(C(C)(C)C)cc2)cccc1-c1cn(C)c(=O)c(Nc2ccc(C(=O)N3CCOCC3)cc2)n1,5.04
12,C[C@@H]1CCNC(=O)c2cc3ccc(C(=O)Nc4nc5ccccc5n4CCCN(C)C)cc3n21,4.92
13,CC(=O)c1c(C)c2cnc(Nc3ccc(N4CCNCC4)cn3)nc2n(C2CCCC2)c1=O,4.88 and 4.54
14,C[C@@H](Oc1cc(-n2cnc3ccc(CN4CCN(C)CC4)cc32)sc1C(N)=O)c1ccccc1C(F)(F)F,3.58
15,O=c1c(-c2ccc(O)cc2)coc2cc(O)cc(O)c12 [Genistein],3.38
16,CC(C)(C)c1nc(-c2cccc(NS(=O)(=O)c3c(F)cccc3F)c2F)c(-c2ccnc(N)n2)s1,5.25
17,N#C/C(=C(/N)Sc1ccc(N)cc1)c1ccccc1C(F)(F)F,4.71
18,NC(=O)c1cccc(-c2cc(Nc3ccc(OC(F)(F)F)cc3)ncn2)c1,3.76
19,C[C@]1(O)C[C@@H](c2nc(-c3ccc4ccc(-c5ccccc5)nc4c3)c3c(N)nccn32)C1 [Linsitinib],4.54
20,N#CC[C@H](C1CCCC1)n1cc(-c2ncnc3[nH]ccc23)cn1,5.04

row,SMILES,neurite formation score
1,Cc1cc(O)c2c(c1)C(=O)c1cccc(O)c1C2=O [Chrysophanol],4.76
2,CN1CC[C@H](c2c(O)cc(O)c3c(=O)cc(-c4ccccc4Cl)oc23)[C@H](O)C1 [Flavopiridol hydrochloride],3.76
3,CN1CCC(Nc2nc(Nc3ccc(Oc4ccccc4)cc3)c3c(=O)[nH]cc(Br)c3n2)CC1,4.25
4,C[C@@H](Oc1cc(-c2cnn(C3CCNCC3)c2)cnc1N)c1c(Cl)ccc(F)c1Cl [(R)-Crizotinib],4.71
5,N#CCNC(=O)c1ccc(-c2ccnc(Nc3ccc(N4CCOCC4)cc3)n2)cc1 [CYT387 sulfate salt],4.92
6,N#CC1(c2ccc(NC(=O)c3cccnc3NCc3ccncc3)cc2)CCCC1 [Apatinib],4.08
7,CNC(=O)c1cc(Oc2ccc(NC(=O)Nc3ccc(Cl)c(C(F)(F)F)c3)c(F)c2)ccn1 [Regorafenib hydrochloride],4.92
8,O=C(Nc1c[nH]nc1-c1nc2ccc(CN3CCOCC3)cc2[nH]1)NC1CC1,5.92
9,CNC(=O)c1cc(Oc2ccc(NC(=O)Nc3ccc(Cl)c(C(F)(F)F)c3)cc2)ccn1 [Sorafenib Tosylate],3.54
10,Cc1ncc(-c2ccnc(Nc3ccc(S(C)(=O)=O)cc3)n2)n1C(C)C,3.54
11,CNC(=O)c1cc(Oc2ccc(NC(=O)c3cccc(C(F)(F)F)c3)cc2)ccn1,5.54
12,O=C1c2ccc(Nc3ccc(F)cc3F)cc2CCc2ccc(OC[C@H](O)CO)cc21 [Skepinone-L],5.25
13,CNC(=O)c1cc(Oc2ccc(NC(=O)Nc3cc(C(C)(C)C)nn3-c3ccc4ncccc4c3)c(F)c2)ccn1 [DCC-2036 (Rebastinib)],3.92
14,CO[C@H]1C[C@@H]2CC[C@@H](C)[C@@](O)(O2)C(=O)C(=O)N2CCCC[C@H]2C(=O)O[C@H]([C@H](C)C[C@@H]2CC[C@@H](OCCO)[C@H](OC)C2)CC(=O)[C@H](C)/C=C(\C)[C@@H](O)[C@@H](OC)C(=O)[C@H](C)C[C@H](C)/C=C/C=C/C=C/1C [Everolimus (RAD001)],5.54
15,CC(C)(C)NS(=O)(=O)c1cncc(-c2cc(F)c3nc(N)nn3c2)c1,4.92
16,Cc1[nH]c(/C=C2\C(=O)Nc3ccc(S(=O)(=O)Cc4c(Cl)cccc4Cl)cc32)c(C)c1C(=O)N1CCC[C@@H]1CN1CCCC1,5.04
17,Cc1cc(Nc2cc(N3CCN(C)CC3)nc(/C=C/c3ccccc3)n2)n[nH]1,3.92
18,COc1ccc(-c2ccc3ncc4c(c3c2)n(-c2ccc(N3CCNCC3)c(C(F)(F)F)c2)c(=O)n4C)cn1,4.92
19,COc1cc2ncnc(Oc3cccc(NC(=O)Nc4cc(C(C)(C)C(F)(F)F)on4)c3)c2cc1OC,4.71
20,O=C(Cc1ccc(-c2ccc(OCCN3CCOCC3)cc2)cn1)NCc1ccccc1,-0.243
